The experiment addresses Estrogen receptor (Homo sapiens) (UniProt P03372). In words: ERalpha ligand binders by competition, primary screen, cell-based, Cos7 ERalpha-GFP, flow cytometry (AID 1211).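 Note: 0% = DMSO vehicle wells and 100% = no E2-Alexa633 signal left.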 Particulars: fluorescent ligand competition, stronger effect = higher value. (In general: In flow cytometry, cells or beads pass a laser one at a time.)

Calls of active or inactive are those of the source. The rule behind the calls is not given here.

Chain of Estrogen receptor (Homo sapiens) (P03372 whole entry, looked up): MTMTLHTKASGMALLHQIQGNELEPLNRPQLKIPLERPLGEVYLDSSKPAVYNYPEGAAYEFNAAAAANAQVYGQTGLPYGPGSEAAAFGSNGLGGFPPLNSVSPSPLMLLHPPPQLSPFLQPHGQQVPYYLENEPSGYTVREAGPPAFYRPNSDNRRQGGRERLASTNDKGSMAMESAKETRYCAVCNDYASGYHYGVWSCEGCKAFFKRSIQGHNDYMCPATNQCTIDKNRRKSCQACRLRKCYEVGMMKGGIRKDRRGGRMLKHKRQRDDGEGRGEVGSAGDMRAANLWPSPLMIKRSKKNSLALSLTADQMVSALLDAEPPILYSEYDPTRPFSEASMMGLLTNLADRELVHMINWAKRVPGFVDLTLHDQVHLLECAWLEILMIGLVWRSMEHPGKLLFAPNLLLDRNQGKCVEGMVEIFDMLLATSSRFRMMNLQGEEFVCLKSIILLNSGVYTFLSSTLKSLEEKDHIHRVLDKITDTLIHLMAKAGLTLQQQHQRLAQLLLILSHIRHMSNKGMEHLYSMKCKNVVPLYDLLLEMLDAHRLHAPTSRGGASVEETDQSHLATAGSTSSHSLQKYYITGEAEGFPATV

On to `COc1cc(OC)cc(C(=O)NC2CCN(C(=O)N3c4ccccc4Sc4ccccc43)CC2)c1`, for which the inhibition of ligand binding is, setting by setting: (at 10 µM) 6% (inactive); (binding inhibition, at 0.1 µM) 22%.

`COc1nc(-c2ccc(Cl)cc2)ccc1-c1noc(-c2ccco2)n1`: the inhibition of ligand binding reads like this: (at 10 µM) 57% (inactive); (binding inhibition, at 0.1 µM) 14%.

`O=C(O)c1ccc2c(c1)-c1nc3ccccc3n1C2=O`: the inhibition of ligand binding (at 10 µM) is 32% (inactive) and the inhibition of ligand binding (binding inhibition, at 0.1 µM) was determined as 5%.

Consider `CCOc1cccc2cc(-c3cn4cc(C)ccc4n3)c(=O)oc12`, for which the inhibition of ligand binding (at 10 µM) is 52% (inactive) and the inhibition of ligand binding (binding inhibition, at 0.1 µM) was 29%.

Take `CC1(C)Cc2c(sc3c4nnnn4c4nnnn4c23)CO1`: the inhibition of ligand binding (at 10 µM) was 12% (inactive) and the inhibition of ligand binding (binding inhibition, at 0.1 µM) was 21%.

`O=c1oc2ccccc2n1CCn1c2ccccc2c2nc3ccccc3nc21`: the inhibition of ligand binding was 27% (inactive) (at 10 µM) and 28% (binding inhibition, at 0.1 µM).

With `CCOC(=O)c1c(C)oc2c1c(C=NC1CCS(=O)(=O)C1)c(O)c1ccccc12` (stereo not drawn), the inhibition of ligand binding is, setting by setting: (at 10 µM) 29% (inactive); (binding inhibition, at 0.1 µM) 43%.

With `O=C(OCC(=O)N1CCN(C(=O)c2ccco2)CC1)c1cc(-c2ccco2)nc2ccccc12`, the inhibition of ligand binding is 34% (active) (at 10 µM) and 77% (binding inhibition, at 0.1 µM).

Regarding `CCCCn1c(NC(=O)CC)c(C#N)c2nc3ccccc3nc21`, the inhibition of ligand binding (at 10 µM) is 35% (inactive) and the inhibition of ligand binding (binding inhibition, at 0.1 µM) amounted to 40%.

Take `N=C1C(c2nc3ccccc3[nH]2)=C(O)CN1c1ccc(CC(=O)O)cc1`: the inhibition of ligand binding is 45% (active) (at 10 µM) and 96% (binding inhibition, at 0.1 µM).

Turning to `CCc1ccc2[nH]c(=O)c(C3C(C#N)=C(N)Oc4c3ccc3cccnc43)cc2c1` (stereo not drawn), the inhibition of ligand binding was 30% (inactive) (at 10 µM) and 37% (binding inhibition, at 0.1 µM).

With `Cc1ccc(C(=O)NCC(=O)OCC(=O)c2c(N)n(C)c(=O)n(C)c2=O)s1`, the inhibition of ligand binding is 14% (inactive) (at 10 µM) and 5% (binding inhibition, at 0.1 µM).

With `Oc1ccc(/C=N/n2c(-c3ccco3)csc2=Nc2cccnc2)c(O)c1`, the inhibition of ligand binding is, setting by setting: (at 10 µM) 49% (inactive); (binding inhibition, at 0.1 µM) 21%.

In the case of `Cc1cc(-c2nnc3sc(-c4ccc(Cl)cc4Cl)nn23)n[nH]1`, the inhibition of ligand binding reads like this: (at 10 µM) 27% (inactive); (binding inhibition, at 0.1 µM) 53%.

In the case of `O=C(CCCn1c(=S)[nH]c2ccccc2c1=O)N1CCN(c2cccc(Cl)c2)CC1`, the inhibition of ligand binding was 55% (inactive) (at 10 µM) and 15% (binding inhibition, at 0.1 µM).

Turning to `CCOc1ccc(C2C3=C(Nc4nc(N)[nH]c(=O)c42)c2ccccc2C3=O)cc1` (stereo not drawn), the inhibition of ligand binding reads like this: (at 10 µM) 50% (inactive); (binding inhibition, at 0.1 µM) 26%.

For the compound `Cn1c(C(=O)Nc2ccc3c(c2)OCO3)cc2c(=O)n(C)c3ccccc3c21`, the inhibition of ligand binding by setting is: (at 10 µM) 26% (inactive); (binding inhibition, at 0.1 µM) 15%.

As to `O=C(Cc1cccs1)Nc1ccccn1`, the inhibition of ligand binding by setting is: (at 10 µM) 0% (inactive); (binding inhibition, at 0.1 µM) 16%.

On to `CC(C)(C)c1nnc2sc(SC/C(O)=C(\C#N)c3nc4ccccc4[nH]3)nn2c1=O`, for which the inhibition of ligand binding is 20% (inactive) (at 10 µM) and 8% (binding inhibition, at 0.1 µM).

In the case of `Cc1ccc(-n2c(=O)c(C#N)cc3c(=O)n4cccc(C)c4nc32)cc1`, the inhibition of ligand binding (at 10 µM) is 53% (inactive) and the inhibition of ligand binding (binding inhibition, at 0.1 µM) was 32%.

For the compound `Cc1cc(C(=O)O)ccc1-n1c(C)ccc1C`, the inhibition of ligand binding runs as follows: (at 10 µM) 43% (inactive); (binding inhibition, at 0.1 µM) 58%.

Consider `Clc1ccc2nc(-c3ccccn3)c(Nc3ccc4c(c3)OCO4)n2c1`, for which the inhibition of ligand binding was 42% (inactive) (at 10 µM) and 9% (binding inhibition, at 0.1 µM).

On to `NNc1nc2sc3c(c2c(=O)[nH]1)CCc1ccccc1-3`, for which the inhibition of ligand binding by setting is: (at 10 µM) 55% (inactive); (binding inhibition, at 0.1 µM) 28%.

As for `COc1ccc(-c2ccc(-c3noc(-c4cccs4)n3)c(OC)n2)cc1`, the inhibition of ligand binding reads like this: (at 10 µM) 24% (inactive); (binding inhibition, at 0.1 µM) 54%.

On to `CCCCNS(=O)(=O)c1ccc(NC(=O)C(Sc2ccccc2)c2ccccc2)cc1` (stereo not drawn), for which the inhibition of ligand binding runs as follows: (at 10 µM) 25% (inactive); (binding inhibition, at 0.1 µM) 21%.

Turning to `O=C(COC(=O)CCOc1ccccc1)NCc1ccco1`, the inhibition of ligand binding was 50% (inactive) (at 10 µM) and 57% (binding inhibition, at 0.1 µM).

Regarding `NS(=O)(=O)c1ccc2c(c1)C1C=CCC1C(C1CC=CCC1)N2` (stereo not drawn), the inhibition of ligand binding (at 10 µM) was 69% (active) and the inhibition of ligand binding (binding inhibition, at 0.1 µM) turned out to be 17%.

In the case of `CC(=O)c1ccc(NC(=S)N2CCC(O)CC2)cc1`, the inhibition of ligand binding by setting is: (at 10 µM) 30% (inactive); (binding inhibition, at 0.1 µM) 23%.

Consider `COC(=O)c1cc(-c2c(C)oc3cc(O)ccc3c2=O)c(C)o1`, for which the inhibition of ligand binding (at 10 µM) was 32% (inactive) and the inhibition of ligand binding (binding inhibition, at 0.1 µM) worked out at 50%.

Consider `Cc1cc(C(=O)Nc2sc3c(c2C#N)CCC3)no1`, for which the inhibition of ligand binding is, setting by setting: (at 10 µM) 46% (active); (binding inhibition, at 0.1 µM) 66%.

Regarding `O=C(COC(=O)c1cccc(S(=O)(=O)N2CCc3ccccc3C2)c1)NCc1ccco1`, the inhibition of ligand binding was 35% (inactive) (at 10 µM) and 7% (binding inhibition, at 0.1 µM).

On to `CSc1ccccc1NC(=O)c1noc2c1CCC2`, for which the inhibition of ligand binding (at 10 µM) is 56% (inactive) and the inhibition of ligand binding (binding inhibition, at 0.1 µM) is 26%.

With `Cc1ccc(-n2nnnc2SCC(=O)Nc2cccc(NC(=O)c3ccco3)c2)cc1C`, the inhibition of ligand binding (at 10 µM) was 46% (inactive) and the inhibition of ligand binding (binding inhibition, at 0.1 µM) turned out to be 7%.

On to `Cc1cs/c(=N\N=C\c2ccc(O)cc2)n1Cc1ccco1`, for which the inhibition of ligand binding is 51% (inactive) (at 10 µM) and 55% (binding inhibition, at 0.1 µM).

In the case of `C[C@]12CC[C@@H]3c4ccc(O)cc4C(=O)C[C@H]3[C@@H]1CC[C@@H]2O`, the inhibition of ligand binding is, setting by setting: (at 10 µM) 78% (active); (binding inhibition, at 0.1 µM) 88%.

For `Cc1cnc(C(=O)OCC(=O)c2csc(N3CCCCC3)n2)cn1`, the inhibition of ligand binding was 17% (inactive) (at 10 µM) and 63% (binding inhibition, at 0.1 µM).

Regarding `O=C1NCCCC2c3cc(O)c4ccccc4c3OC12N1CCCCC1` (stereo not drawn), the inhibition of ligand binding is 25% (inactive) (at 10 µM) and 23% (binding inhibition, at 0.1 µM).

With `O=C(COC(=O)c1ccccc1)NCc1ccco1`, the inhibition of ligand binding reads like this: (at 10 µM) 29% (inactive); (binding inhibition, at 0.1 µM) 27%.

In the case of `O=C(Nc1ccc2oc(-c3ccc4ccccc4c3)nc2c1)c1cccs1`, the inhibition of ligand binding by setting is: (at 10 µM) 32% (inactive); (binding inhibition, at 0.1 µM) 51%.

`Cc1oc2c(C)c(O)ccc2c(=O)c1N1C(=O)c2ccccc2C1=O`: the inhibition of ligand binding reads like this: (at 10 µM) 9% (inactive); (binding inhibition, at 0.1 µM) 52%.

Regarding `Cc1c(N=Cc2ccc(O)c(Br)c2)cccc1[N+](=O)[O-]`, the inhibition of ligand binding (at 10 µM) was 0% (inactive) and the inhibition of ligand binding (binding inhibition, at 0.1 µM) amounted to 23%.

Regarding `Cc1ccc(NC(=O)CSc2nc3ccccc3c3nc4ccccc4n23)cc1`, the inhibition of ligand binding by setting is: (at 10 µM) 60% (inactive); (binding inhibition, at 0.1 µM) 27%.

As to `O=C(CSc1nc(C2CCCCC2)n(-c2ccccc2)n1)NCC(F)(F)F`, the inhibition of ligand binding reads like this: (at 10 µM) 41% (inactive); (binding inhibition, at 0.1 µM) 46%.

Turning to `Cc1noc(C)c1COC(=O)c1cc2c3ccccc3n(C)c2s1`, the inhibition of ligand binding (at 10 µM) is 41% (inactive) and the inhibition of ligand binding (binding inhibition, at 0.1 µM) worked out at 33%.

As to `CC1(C)CCCN(C(=O)c2coc(=O)c(Br)c2)C1`, the inhibition of ligand binding is 33% (inactive) (at 10 µM) and 25% (binding inhibition, at 0.1 µM).

With `CC(=O)Nc1ccc(N=Cc2nc(-c3ccc(C)cc3)oc2O)cc1`, the inhibition of ligand binding (at 10 µM) was 29% (inactive) and the inhibition of ligand binding (binding inhibition, at 0.1 µM) came out at 60%.

Take `O=S(=O)(NCc1csc(-c2cccnc2)n1)c1cccs1`: the inhibition of ligand binding runs as follows: (at 10 µM) 22% (inactive); (binding inhibition, at 0.1 µM) 5%.

For the compound `O=C(COC(=O)CCC(=O)c1cccs1)NCc1ccco1`, the inhibition of ligand binding (at 10 µM) is 42% (active) and the inhibition of ligand binding (binding inhibition, at 0.1 µM) was determined as 74%.

For `Cc1nn(-c2ccccc2)c(/N=C/c2ccc(O)cc2)c1-c1ccccc1`, the inhibition of ligand binding runs as follows: (at 10 µM) 77% (active); (binding inhibition, at 0.1 µM) 50%.

`Cc1nnc(NC(=O)CSc2nc3c(c(=O)n2CCc2ccccc2)SC(C)C3)s1` (stereo not drawn): the inhibition of ligand binding was 23% (inactive) (at 10 µM) and 61% (binding inhibition, at 0.1 µM).

As to `Oc1ccccc1-c1nnc(SCCN2CCOCC2)n1Cc1ccccc1`, the inhibition of ligand binding reads like this: (at 10 µM) 32% (inactive); (binding inhibition, at 0.1 µM) 44%.

As to `C1=C(N2CCOCC2)/C(=C/c2nc3ccccc3[nH]2)CC1`, the inhibition of ligand binding by setting is: (at 10 µM) 50% (inactive); (binding inhibition, at 0.1 µM) 41%.

For `O=S(=O)(c1cccc(-c2cn3cccnc3n2)c1)N1CCCCCC1`, the inhibition of ligand binding was 25% (inactive) (at 10 µM) and 48% (binding inhibition, at 0.1 µM).

Take `O=C(c1cc2ncc(Br)cn2n1)N1CCOCC1`: the inhibition of ligand binding reads like this: (at 10 µM) 54% (inactive); (binding inhibition, at 0.1 µM) 25%.

On to `COC(=O)c1cnn2c(C(F)(F)F)cc(-c3ccco3)nc12`, for which the inhibition of ligand binding runs as follows: (at 10 µM) 0% (inactive); (binding inhibition, at 0.1 µM) 32%.

On to `O=C(Nc1ccccc1N1CCOCC1)c1cc(-c2ccco2)nc2ccccc12`, for which the inhibition of ligand binding is 15% (inactive) (at 10 µM) and 22% (binding inhibition, at 0.1 µM).

For the compound `CC1(N2CCOCC2)CC2(O)C(=[N+]1[O-])CCc1nonc12` (stereo not drawn), the inhibition of ligand binding is 34% (inactive) (at 10 µM) and 46% (binding inhibition, at 0.1 µM).

As for `CN(/N=C/c1cccnc1)c1cnn(-c2ccc(F)c(Cl)c2)c(=O)c1Cl`, the inhibition of ligand binding runs as follows: (at 10 µM) 24% (inactive); (binding inhibition, at 0.1 µM) 15%.

For the compound `COc1cc2c(cc1O)C(Cc1ccc(O)cc1)NCC2` (stereo not drawn), the inhibition of ligand binding reads like this: (at 10 µM) 34% (inactive); (binding inhibition, at 0.1 µM) 8%.

Regarding `CCN(c1ccccc1)S(=O)(=O)c1cc(C(=O)O)ccc1C`, the inhibition of ligand binding (at 10 µM) is 7% (inactive) and the inhibition of ligand binding (binding inhibition, at 0.1 µM) stood at 20%.

With `O=C(Nc1nccs1)c1nc(-c2ccccc2)n(-c2ccccc2)n1`, the inhibition of ligand binding reads like this: (at 10 µM) 27% (inactive); (binding inhibition, at 0.1 µM) 36%.

Consider `Cc1ccnc(NS(=O)(=O)c2ccc(NC(=O)Cc3cccs3)cc2)n1`, for which the inhibition of ligand binding runs as follows: (at 10 µM) 31% (inactive); (binding inhibition, at 0.1 µM) 63%.

In the case of `COc1ccc2[nH]c3c(c2c1)CCn1c-3nc2ccccc2c1=O`, the inhibition of ligand binding (at 10 µM) was 25% (inactive) and the inhibition of ligand binding (binding inhibition, at 0.1 µM) was 36%.

For the compound `CCOC(=O)C1CCCN(C(=O)c2ccc(CS(=O)(=O)c3ccc(C)cc3)o2)C1` (stereo not drawn), the inhibition of ligand binding is 30% (inactive) (at 10 µM) and 6% (binding inhibition, at 0.1 µM).

These data come from PubChem BioAssay AID1211 (NMMLSC, 2008).
